Experimental data from PubChem BioAssay (NCATS).
Records with an inconclusive call do not appear. Activity calls are given as the source filed them. Calls come from the whole dose curve; as a rule, active = well fitted inhibition curve with a large enough effect; inconclusive = small, poorly fitted or top-dose-only effect; inactive = flat fitted curve, though single readings scatter. Where a SMILES comes first, the peptide text is derived from it. [ ]: non-standard residue; d: D form. ξ: configuration not given here. ξTyr(βOH) = NC(C(=O)O)C(O)c1ccc(O)cc1

assay: P-glycoprotein substrates identified in KB-8-5-11 adenocarcinoma cell line, qHTS therapeutic library screen (AID 1346987); conditions: KB-8-5-11 (P-gp overexpressing) viability, CellTiter-Glo, 72 h; series mostly up to 44.5 µM; activity change, negative = cytotoxicity: at the top concentration; note: nearly all actives have a fitted effect of over 65% in size
Procedure, shortened: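 KB-8-5-11: colchicine-selected sub-line of KB-3-1 over-expressing P-gp; assay medium lacked colchicine. 72 h drug exposure at 37 degree C, CellTiter-Glo.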
% is set by controls: 0 for no effect and ±100 for the full control effect; potency is the fitted concentration of half-maximal effect.

Row | Structure (SMILES) | activity change, negative = cytotoxicity | outcome | Potency
1 | CCCSc1nc(NC2CC2c2ccc(F)c(F)c2)c2nnn(C3CC(OCCO)C(O)C3O)c2n1 (stereo not drawn) | 0.539% (inactive) | – | –
2 | CC(=O)O[C@@H]1C(O)C[C@@]2(C)C(CC[C@@H](C)C23Cc2c(O)cc4c(c2O3)CNC4=O)C1(C)C (stereo partly drawn) | – | inactive [at 17.3 µM] | –
3 | COc1ccc(-n2c(SCC#N)nc3sc4c(c3c2=O)CCCC4)cc1 | 7.68% (inactive) | – | –
4 | COC(=O)[C@H](O)[C@H]1C(C)(C)[C@H](OC(C)=O)[C@@]2(O)C(=O)[C@]1(C)C1CC[C@]3(C)C(CC(=O)O[C@H]3c3ccoc3)[C@]13O[C@@H]32 (stereo partly drawn) | -5.25% [at 17.3 µM] (inactive) | – | –
5 | CC1=CCC[C@@H]2[C@@](C)(CCc3ccoc3)[C@H](C(=O)O)CC[C@@]12C | 1.12% (inactive) | – | –
6 | O=C(OC1C=C(CO)C2C(OC3OC(CO)C(O)C(O)C3O)OC=CC12O)c1ccc(O)cc1 (stereo not drawn) | 0.0782% [at 17.3 µM] (inactive) | – | –
7 | O=C(Nc1ccc(N2CCC(C(=O)N3CCOCC3)CC2)cc1)c1cnc(Oc2ccccc2)nc1 | – | inactive | –
8 | CC1(C(=O)O)CCCC2(C)C3CCC4CC3(CCC12)CC4(O)CO (stereo not drawn) | -1.07% (inactive) | – | –
9 | CN1CCN(C(=O)c2cc3cc(Cl)ccc3[nH]2)CC1 | – | inactive | –
10 | OC[C@H]1O[C@@H](O[C@H]2[C@H](O)[C@@H](CO)O[C@@H](OCc3ccccc3)[C@@H]2O[C@@H]2OC[C@](O)(CO)[C@H]2O)[C@H](O)[C@@H](O)[C@@H]1O | – | inactive [at 17.3 µM] | –
11 | O=C(O)CC1(O)C(=O)Nc2ccccc21 (stereo not drawn) | 6.68% [at 93.4 µM] (inactive) | – | –
12 | C[C@@]1(O)[C@H](O)[C@@H](CO)O[C@H]1n1cnc2c(=O)[nH]c(N)nc21 | – | inactive | –
13 | CC(C)C1NC(=O)CNC(=O)C2CCCN2C(=O)C(Cc2c[nH]c3ccccc23)NC(=O)CNC(=O)C(C(O)c2ccc(O)cc2)NC(=O)CNC1=O (stereo not drawn) (cyclo(G[ξTyr(βOH)]GWPGV); configuration not given here) | – | inactive [at 17.3 µM] | –
14 | CCNC(=O)C1CC(F)(c2ccc(CN3CCCC3)c(F)c2)C1 (stereo not drawn) | 8.29% (inactive) | – | –
15 | CC/C=C\C(O)C(O)C1=C(C)C(=O)C2(O1)C(=O)NC(OC)(C(=O)c1ccccc1)C2O (stereo not drawn) | – | inactive [at 17.3 µM] | –
16 | CC(=O)O[C@@H]1C=C2[C@H](CC[C@@]3(C)[C@@]2(O)CC[C@H]2Cc4c([nH]c5ccccc45)[C@@]23C)O[C@@H]1C(C)(C)O | 3.85% [at 17.3 µM] (inactive) | – | –
17 | CC(=O)NC(Cc1ccccc1)C(=O)NC(C(=O)O)C(C)C (stereo not drawn) (Ac-Phe-Val-OH; configuration not given here) | 3.63% (inactive) | – | –
18 | FC(F)(F)c1nnc2c(Sc3ccccc3)nc3ccc(Cl)cc3n12 | – | – | 4.61 µM (active)
19 | COc1ccnc(CCc2nc3ncccc3[nH]2)c1 | – | inactive | –
20 | CC(=O)O[C@@]1(C)[C@@H]2CC(=C(C)C)C(=O)C[C@@]2(C)CC[C@H]1OC(=O)C1(C)OC1C (stereo partly drawn) | -5.3% (inactive) | – | –
21 | COC(=O)C1C(O)CCC2CN3CCc4c([nH]c5ccccc45)C3CC21 (stereo not drawn) | – | inactive | –
22 | COc1cc2c(cc1OC)N1C(=O)C[C@@]34C=CC[N@+]5([O-])CC[C@H]2[C@H](CC3)[C@@]145 | 8.24% (inactive) | – | –
23 | C[C@@H]1O[C@@H](O[C@H]2[C@H](OC(=O)[C@]34CCC(C)(C)C[C@H]3C3=CCC5[C@@]6(C)C[C@@H](O)[C@@H](O[C@@H]7O[C@H](CO)[C@@H](O)[C@H](O)[C@H]7O)[C@@](C)(CO)C6[C@H](O)C[C@@]5(C)[C@]3(C)CC4)OC[C@H](O)[C@@H]2O)[C@H](O)[C@H](O[C@@H]2OC[C@](O)(CO)[C@H]2O)[C@H]1O[C@@H]1OC[C@@H](O)[C@H](O[C@H]2O[C@H](C)[C@@H](O)[C@H](O)[C@@H]2O)[C@H]1O (stereo partly drawn) | 2.77% [at 9.29 µM] (inactive) | – | –
24 | CC(C)CC(=O)OC[C@@]1(O)C[C@@]23CC[C@H]4[C@@](C)(CCC[C@@]4(C)C(=O)O)[C@@H]2CC[C@@H]1C3 | – | inactive [at 17.3 µM] | –
25 | C/C=C(\C)C(=O)OC1C2(O)CC3=C4CC(=O)OC(c5ccoc5)C4(C)CCC3C(C)(C2=O)C(C(OC(C)=O)C(=O)OC)C1(C)C (stereo not drawn) | -6.33% [at 17.3 µM] (inactive) | – | –
26 | CCC1=C(C)C(=O)C(C)CC12C(=O)CCC2C(=O)O (stereo not drawn) | – | inactive | –
27 | Cn1c2ccc(NC(=O)c3ccccc3)cc2c(=O)n2nc(C(=O)O)cc12 | – | inactive [at 17.3 µM] | –
28 | COc1cc(C(O)C2COC(c3ccc(OC4OC(CO)C(O)C(O)C4O)c(OC)c3)C2CO)ccc1O (stereo not drawn) | 7.77% [at 17.3 µM] (inactive) | – | –
